The text below walks through data of PubChem BioAssay (Tox21).

Experiment [1] in a line: qHTS assay to identify aromatase inhibitors - cell viability counter screen (AID 743084).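 Also: cells stimulated with testosterone during compound exposure; nearly all actives have a fitted effect of over 55% in size.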 In general terms: qHTS replaces the single test concentration by a dilution series.
Experiment [2] has as its target Aryl hydrocarbon receptor (Homo sapiens) (UniProt P35869). Description: qHTS assay to identify small molecule that activate the aryl hydrocarbon receptor (AhR) signaling pathway (AID 743085). Also: nearly all actives have a fitted effect of over 15% in size. Also: potency is read from the fitted curve at half-maximal effect.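 As to activation: HG2L7.5c1 human HepG2 liver cells with stably integrated DRE-driven firefly reporter; series mostly up to about 70 µM.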 In outline: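 24 h compound exposure, 37C, HepG2-derived HG2L7.5c1 cells with DRE-responsive luciferase. Readouts: fluorescence viability, then luminescence at room temperature after 30 min.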

Experiment [3] in a line: qHTS assay to identify small molecule that activate the aryl hydrocarbon receptor (AhR) signaling pathway - cell viability counter screen (AID 743086).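 Also: HepG2 liver cells carrying the AhR DRE luciferase reporter; series mostly up to about 70 µM; nearly all actives have a fitted effect of over 45% in size.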 In outline: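 HepG2-AhR-luc (HG2L7.5c1) cells, 4000/well, treated 24 h at 37 C with compound; viability measured as CellTiter-Fluor fluorescence after 30 min in the same wells as the luciferase read.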
Experiment [4] has as its target Peroxisome proliferator-activated receptor gamma (Homo sapiens) (UniProt P37231). As to the kind of experiment: qHTS assay to identify small molecule agonists of the peroxisome proliferator-activated receptor gamma (PPARg) signaling pathway (AID 743094; active = well fitted activation curve with a large enough effect in the signal ratio in the repeat runs, not every such curve was filed as active; the % refers to the signal ratio). In short, it runs like this:
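GeneBLAzer PPARg UAS-bla HEK293H cells were plated, rested 5 h, then exposed to compounds for 17 h at 37C. Beta-lactamase activity was read by LiveBLAzer B/G FRET substrate fluorescence after 1 h at room temperature.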

Experiment [5] shares this target. As to the kind of experiment: qHTS assay to identify small molecule antagonists of the peroxisome proliferator-activated receptor gamma (PPARg) signaling pathway (AID 743191; calls by dose curve; also: series mostly up to about 63 µM; nearly all actives have a fitted effect of over 30% in size). In short, it runs like this: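 GeneBLAzer PPARg UAS-bla HEK293H cells, 5 h post-plating, exposed to compounds 17 h at 37C. LiveBLAzer B/G FRET substrate added for 1 h at room temperature; beta-lactamase reporter read by fluorescence intensity.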

Experiment [6] is described as follows: qHTS assay to identify small molecule antagonists of the peroxisome proliferator-activated receptor gamma (PPARg) signaling pathway - cell viability counter screen (AID 743194). Also: nearly all actives have a fitted effect of over 55% in size. In short, it runs like this: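 Cytotoxicity counter screen in PPARg-bla HEK293H cells, same wells as reporter assay. Compounds plus 50 nM rosiglitazone (final) for 17 h at 37 C, then viability read by CellTiter-Glo luminescence.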

Experiment [7] in a line: qHTS assay for small molecule agonists of the antioxidant response element (ARE) signaling pathway - cell viability counter screen (AID 743203; calls by dose curve; also: nearly all actives have a fitted effect of over 55% in size). In short, it runs like this: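 ARE-bla HepG2 cells were plated, rested 5 h at 37C/5% CO2, then exposed to compounds in DMSO for 16 h. Viability was read as CellTiter-Glo luminescence after 30 min at room temperature, in the same wells as the ARE screen.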

Experiment [8] can be described thus: qHTS assay for small molecule activators of the heat shock response signaling pathway - cell viability counter screen (AID 743209). Also: nearly all actives have a fitted effect of over 50% in size. Also: potency is read from the fitted curve at half-maximal effect. In short, it runs like this:
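HSE-bla HeLa cells plated overnight, then exposed to Tox21 compounds (23 nL in DMSO) for 5 h at 37 C. After the bla reporter read, CellTiter-Glo was added in the same wells and luminescence read after 30 min at room temperature.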

The nature of experiment [9]: qHTS assay for small molecule agonists of the antioxidant response element (ARE) signaling pathway (AID 743202; active = well fitted activation curve with a large enough effect in the signal ratio in the repeat runs, not every such curve was filed as active; the % refers to the signal ratio; also: potency is read from the fitted curve at half-maximal effect). In outline:
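ARE-bla HepG2 cells (beta-lactamase reporter under the antioxidant response element), plated 5 hours, then exposed to compounds 16 hours at 37 C. LiveBLAzer B/G FRET substrate added for 2 hours at room temperature; fluorescence intensity read.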

A short description of experiment [10]: qHTS assay for small molecule activators of the heat shock response signaling pathway (AID 743210; active = well fitted activation curve with a large enough effect in the signal ratio in the repeat runs, with a control signal flat, not every such curve was filed as active; the % refers to the signal ratio; also: potency is read from the fitted curve at half-maximal effect; as to activation: series mostly up to about 63 µM). In outline:
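HSE-bla HeLa cells (beta-lactamase reporter under heat shock response elements), plated overnight, then exposed to compounds 5 h at 37 C; LiveBLAzer B/G FRET substrate added, 2.5 h at room temperature, fluorescence intensity read.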

Several values for one entry are separate records, joined by “and”; a condition that tells them apart may be missing. Equal entries are not always repeated. Inconclusive results are not listed. Some structures have more than one record in an assay (separate samples or runs), and their calls can disagree. Activity calls are given as the source filed them. Unless noted, calls follow the shape of the dose curve; as a rule, active = well fitted curve in the direction sought with a large enough effect in the repeat runs; inconclusive = weak or mixed curves; inactive = no such curve, though single readings can be large; an effect the other way counts as inactive or inconclusive.

Peroxisome proliferator-activated receptor gamma (Homo sapiens), sequence (P37231 whole entry, looked up): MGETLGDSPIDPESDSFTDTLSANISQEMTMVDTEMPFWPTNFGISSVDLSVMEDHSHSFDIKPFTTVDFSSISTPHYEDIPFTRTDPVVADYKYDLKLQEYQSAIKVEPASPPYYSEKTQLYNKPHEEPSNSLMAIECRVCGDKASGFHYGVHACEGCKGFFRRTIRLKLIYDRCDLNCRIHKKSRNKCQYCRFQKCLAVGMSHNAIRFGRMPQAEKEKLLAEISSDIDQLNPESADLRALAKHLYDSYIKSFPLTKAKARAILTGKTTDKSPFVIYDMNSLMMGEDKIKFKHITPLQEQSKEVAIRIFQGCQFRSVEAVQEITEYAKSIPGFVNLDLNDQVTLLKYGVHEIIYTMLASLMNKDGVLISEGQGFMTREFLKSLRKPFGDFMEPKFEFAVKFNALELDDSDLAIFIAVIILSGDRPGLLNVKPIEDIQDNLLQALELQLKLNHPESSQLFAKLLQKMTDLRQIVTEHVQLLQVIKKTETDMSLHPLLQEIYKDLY
Aryl hydrocarbon receptor (Homo sapiens), sequence (P35869 whole entry, looked up): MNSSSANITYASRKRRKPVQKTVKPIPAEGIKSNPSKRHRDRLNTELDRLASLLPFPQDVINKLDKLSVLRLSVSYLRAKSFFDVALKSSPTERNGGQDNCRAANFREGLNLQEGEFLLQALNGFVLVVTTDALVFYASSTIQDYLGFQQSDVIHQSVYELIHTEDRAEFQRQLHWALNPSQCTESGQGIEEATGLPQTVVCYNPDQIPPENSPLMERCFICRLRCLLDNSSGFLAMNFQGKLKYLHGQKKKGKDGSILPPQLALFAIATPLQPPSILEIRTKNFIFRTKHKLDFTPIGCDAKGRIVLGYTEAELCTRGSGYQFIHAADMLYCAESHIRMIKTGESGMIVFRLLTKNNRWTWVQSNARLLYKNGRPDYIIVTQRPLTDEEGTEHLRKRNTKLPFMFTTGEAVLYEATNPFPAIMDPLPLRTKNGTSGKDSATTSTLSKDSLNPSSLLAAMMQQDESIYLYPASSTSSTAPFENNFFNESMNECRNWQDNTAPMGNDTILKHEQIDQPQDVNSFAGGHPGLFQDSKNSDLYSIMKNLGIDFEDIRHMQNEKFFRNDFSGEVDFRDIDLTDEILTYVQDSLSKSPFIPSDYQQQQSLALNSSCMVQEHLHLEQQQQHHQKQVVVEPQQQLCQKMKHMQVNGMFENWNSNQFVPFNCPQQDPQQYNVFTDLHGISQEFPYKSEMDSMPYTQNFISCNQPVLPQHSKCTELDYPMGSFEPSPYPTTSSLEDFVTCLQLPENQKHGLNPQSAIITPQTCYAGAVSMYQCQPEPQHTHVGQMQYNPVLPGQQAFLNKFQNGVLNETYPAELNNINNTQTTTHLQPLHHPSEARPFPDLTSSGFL

As for `CC(C)(C(=O)c1cccnc1)c1cccnc1`, the Potency entry in experiment [1], in [2], in experiment [3], in experiment [5], in experiment [6] and in experiment [7] was “inactive” in each case. In addition, the Potency entry in [8] is “inactive”. In addition, in [4], the call was inactive.

Take `CCCCCCCC/C=C\CCCCCCCC(=O)OCCO`: the Potency entry in experiment [1], in experiment [2], in experiment [3], in experiment [5], in experiment [6] and in [7] was “inactive” each time. Further, the compound was classed as inactive in experiment [4]. In addition, the Potency in experiment [8] was 64.9 µM (active).

With `Cc1cn([C@H]2C[C@H](F)[C@@H](CO)O2)c(=O)[nH]c1=O`, the Potency entry in experiment [1], in experiment [2], in [3], in experiment [5], in experiment [6] and in experiment [9] was “inactive” in each case. Further, the Potency entry in [7], in [8] and in experiment [10] was “inactive” each time. The call in experiment [4] was inactive.

As to `CC(C)N(C)C`, the Potency entry in [1], in experiment [2], in [3], in experiment [5], in experiment [6] and in experiment [9] was “inactive” in each case. Moreover, the Potency entry in experiment [8] and in experiment [10] was “inactive” each time. Further, the compound was called inactive in [4].

Regarding `CCN(CC)C(=O)N1CCN(C)CC1`, the Potency entry in experiment [1], in experiment [2], in experiment [3], in experiment [5], in experiment [6] and in experiment [9] was “inactive” each time. Besides, the Potency entry in experiment [7] and in experiment [10] was “inactive” throughout. Moreover, the outcome in experiment [4] was inactive.

In the case of `CNc1c2c(nn1C)CCCC2`, the Potency entry in experiment [1], in experiment [2], in experiment [3], in experiment [5], in experiment [6] and in experiment [9] was “inactive” throughout. Moreover, the Potency entry in experiment [8] and in [10] was “inactive” throughout. In addition, the call in [4] was inactive.

Take `Cc1ccc(N(CCO)CCO)cc1`: the Potency entry in [1], in experiment [2], in [3], in [5], in [6] and in experiment [7] was “inactive” throughout. Moreover, the Potency result in experiment [8] was “inactive”. The outcome in [4] was inactive.

On to `CNC1CCCN(c2c(F)cc3c(=O)c(C(=O)O)cn(C4CC4)c3c2OC)C1` (stereo not drawn), for which the Potency entry in [1], in experiment [2], in experiment [3], in [5], in experiment [6] and in experiment [9] was “inactive” in each case. Further, the Potency result in experiment [7] and in experiment [8] was “inactive” throughout. Moreover, the call in experiment [4] was inactive.

Take `O=C(NC(Cc1cc(=O)[nH]c2ccccc12)C(=O)O)c1ccc(Cl)cc1` (stereo not drawn): the Potency result in experiment [1], in experiment [2], in [3], in [5], in [6] and in experiment [9] was “inactive” throughout. Further, the Potency entry in experiment [7] and in [8] was “inactive” in each case. Besides, in experiment [4], the call was inactive.

On to `CC[C@@H](CO)NCCN[C@@H](CC)CO`, for which the Potency result in experiment [1], in [2], in [3], in experiment [5], in experiment [6] and in experiment [9] was “inactive” each time. Also, the Potency entry in experiment [7], in experiment [8] and in experiment [10] was “inactive” each time. In addition, the result in experiment [4] was inactive.

Turning to `O=C(O)CCCc1c[nH]c2ccccc12`, the Potency result in [1], in [2], in experiment [3], in experiment [5], in [6] and in experiment [9] was “inactive” throughout. The Potency entry in [7], in experiment [8] and in experiment [10] was “inactive” each time. For the same compound, the compound was called inactive in [4].

As to `O=C(/C=C/c1ccc([N+](=O)[O-])cc1)c1ccccc1`, the Potency result in experiment [1], in experiment [2], in experiment [3], in experiment [5], in experiment [6] and in [7] was “inactive” each time. In experiment [4], the compound was called inactive.

As to `COc1ccc2nc(S(=O)Cc3ncc(C)c(OC)c3C)[nH]c2c1` (stereo not drawn), the Potency result in experiment [1], in [3], in [5], in experiment [6] and in experiment [8] was “inactive” throughout. Further, the Potency was 48 µM (active) in experiment [2]; 17 µM (active) and 16.8 µM (active) in experiment [9]; 30.5 µM (active) and inactive in experiment [10]. Besides, the outcome in [4] was inactive.

On to `CCN(CC)CCOC(=O)C(c1ccccc1)c1ccccc1`, for which the Potency entry in experiment [1], in [2], in experiment [3], in experiment [5], in [6] and in [9] was “inactive” each time. Further, the Potency entry in experiment [7], in experiment [8] and in [10] was “inactive” each time. Further, in [4], the result was inactive.

For the compound `CC12CC3CC(C)(C1)CC(N)(C3)C2`, the Potency result in experiment [1], in experiment [2], in experiment [3], in experiment [5], in experiment [6] and in [9] was “inactive” each time. Also, the Potency result in experiment [7], in [8] and in experiment [10] was “inactive” each time. In [4], the compound was classed as inactive.

As to `CCCCCCCCCCCCCCN(C)C`, the Potency entry in experiment [1], in experiment [2], in experiment [3], in [5], in [6] and in experiment [9] was “inactive” each time. In addition, the Potency entry in [7], in [8] and in experiment [10] was “inactive” each time. In addition, the call in experiment [4] was inactive.

In the case of `C/C(C=O)=C\c1ccccc1`, the Potency entry in [1], in [2], in [3], in [5], in experiment [6] and in experiment [7] was “inactive” throughout. For the same compound, the Potency entry in experiment [8] is “inactive”. Further, the outcome in [4] was inactive.

Turning to `CCCCCCCC(=O)OCCCCCC`, the Potency result in [1], in experiment [2], in [3], in [5], in [6] and in experiment [9] was “inactive” throughout. In addition, the Potency result in experiment [7] and in experiment [8] was “inactive” in each case. The outcome in experiment [4] was inactive.

Regarding `C[C@@H]1C[C@H]2[C@@H]3CCC4=CC(=O)C=C[C@]4(C)[C@@]3(F)[C@@H](O)C[C@]2(C)[C@@]1(O)C(=O)COP(=O)(O)O`, the Potency result in [1], in experiment [2], in experiment [3], in [5], in [6] and in experiment [9] was “inactive” in each case. The Potency entry in experiment [8] is “inactive”. Also, the compound was called inactive in experiment [4].

`O=C(c1ccccc1)C1CCC1`: the Potency entry in experiment [1], in experiment [2], in experiment [3], in experiment [5], in experiment [6] and in experiment [9] was “inactive” throughout. In addition, the Potency entry in experiment [7] and in [8] was “inactive” throughout. Further, the call in experiment [4] was inactive.

`COc1cc(NC(C)CCCN)c2ncccc2c1` (stereo not drawn): the Potency entry in experiment [1], in experiment [2], in experiment [3], in [5], in [6] and in experiment [9] was “inactive” each time. The Potency entry in experiment [7], in experiment [8] and in [10] was “inactive” throughout. Also, in [4], the compound was called inactive.

Regarding `CCOCCC(=O)OCC`, the Potency entry in experiment [1], in experiment [2], in [3], in experiment [5], in experiment [6] and in experiment [9] was “inactive” in each case. In addition, the Potency entry in experiment [7], in experiment [8] and in [10] was “inactive” throughout. For the same compound, in experiment [4], the result was inactive.

In the case of `CCC(C)(C)C(=O)O`, the Potency entry in experiment [1], in experiment [2], in [3], in [5], in [6] and in experiment [9] was “inactive” in each case. In addition, the Potency result in experiment [7], in experiment [8] and in experiment [10] was “inactive” each time. In experiment [4], the call was inactive.

As to `CCC(CO)(CO)[N+](=O)[O-]`, the Potency entry in [1], in [2], in experiment [3], in experiment [5], in experiment [6] and in experiment [9] was “inactive” throughout. The Potency entry in [7] and in experiment [8] was “inactive” in each case. The outcome in experiment [4] was inactive.
